Results: PubChem BioAssay (Tox21)
“And” between values parts separate entries of the source, which are not always exact repeats. Equal values may be shown once. Inconclusive results are not listed. Where a structure was tested more than once in an assay, its records may differ in their call. The source made the active and inactive calls. Unless noted, the call rests on the fitted dose curve; in most records, active means well fitted curve in the direction sought with a large enough effect in the repeat runs; inconclusive means weak or mixed curves; inactive means no such curve, though single readings can be large; an effect the other way counts as inactive or inconclusive.

Key:
[1] = qHTS assay to identify small molecule antagonists of the estrogen related receptor signaling pathway with the pleiotropic PPARgamma coactivator (PGC) from Tox21 10K library (AID 1224841; call rule not given here; further: actives are mostly falling curves and most rising ones were filed inactive; nearly all actives have a fitted effect of over 50% in size; further: potency means the concentration at half of the fitted maximal effect)
Summary of the method: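 PGC/ERR cell line, 2,000 cells/well; 6 h pre-incubation 37 C/5% CO2; compounds (DMSO) pinned in; 18 h, 37 C; One-Glo, 30 min RT; luminescence.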

[2] = qHTS assay to identify small molecule agonists of the estrogen related receptor signaling pathway with the pleiotropic PPARgamma coactivator (PGC) from Tox21 10K library (AID 1224842); further: nearly all actives have a fitted effect of over 15% in size
Summary of the method: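 Luminescence from One-Glo (30 min, room temperature) measured after PGC/ERR cells had 18 h at 37 C with pinned compound (23 nL in DMSO). Cells had been seeded at 2,000 per well and pre-incubated 6 h.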

[3] = qHTS assay to identify small molecule agonists of H2AX (AID 1224845; active means well fitted activation curve with a large enough effect in the signal ratio in the repeat runs, not every such curve was filed as active; the % refers to the signal ratio; further: potency means the concentration at half of the fitted maximal effect)
Summary of the method: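 Phospho-H2AX Ser139 measured by HTRF (ex 320 nm; em 665 and 620 nm) after 24 hr antibody incubation. Compounds, 15 concentrations, 0.76% DMSO, were applied to CHO-K1 cells for 3hr at 37C before lysis.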

[4] = qHTS assay to identify small molecule agonists of H2AX - cell viability counter screen (AID 1224847; calls by dose curve; further: nearly all actives have a fitted effect of over 30% in size; further: potency means the concentration at half of the fitted maximal effect; on activity change, negative = cytotoxicity: top concentration of the series differs between compounds)
Summary of the method: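 Wild-type CHO-K1 cells (10% FBS medium) were plated overnight at 37C, exposed to compounds at 15 concentrations for 3 hr at 37C (0.76% DMSO final), and viability was read as CellTiter-Glo luminescence after 30 min at room temperature.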

[5] = qHTS assay to identify small molecule antagonists of the estrogen related receptor (ERR) signaling pathway from Tox21 library (AID 1224848); further: nearly all actives have a fitted effect of over 50% in size; further: potency means the concentration at half of the fitted maximal effect
Summary of the method: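 Reading was by luminescence 30 min after ONE-Glo addition. Before that, ERR cells at 2,000 per well had rested 6 h at 37 C/5% CO2 and then received pin-tooled compounds in DMSO for 18 h at 37 C.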

[6] = qHTS assay to identify small molecule agonists of the estrogen related receptor (ERR) signaling pathway from Tox21 library (AID 1224849; calls by dose curve; further: nearly all actives have a fitted effect of over 15% in size); details: ERR reporter cell line, ONE-Glo luciferase, 18 h
Summary of the method: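 ERR cells, 6 h pre-incubation 37 C/5% CO2; cpd in DMSO pinned; 18 h 37 C; ONE-Glo added, 30 min RT; luminescence read. Agonist mode, qHTS.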

[7] = qHTS RealTime-Glo MT Cell Viability Assay in HepG2 cells - 24 hour (AID 1224867); further: nearly all actives have a fitted effect of over 50% in size; further: potency means the concentration at half of the fitted maximal effect
Summary of the method: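 Luminescence read-out: viable HepG2 cells reduce a prosubstrate to a NanoLuc substrate, giving a signal proportional to live cell number. Reads taken at 0, 8, 16, 24, 32 and 40 h of compound exposure at 37 C.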

[8] = qHTS RealTime-Glo MT Cell Viability Assay in HEK293 cells - 32 hour (AID 1224868); further: nearly all actives have a fitted effect of over 50% in size; further: potency means the concentration at half of the fitted maximal effect; on activity change, negative = cytotoxic: top concentration of the series differs between compounds
Summary of the method: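 Nonlytic real-time viability readout: viable cells convert prosubstrate to NanoLuc substrate, giving luminescence proportional to live cell number. HEK293, 600 cells/well, compound added after 5 h, continuous culture at 37 C.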

[9] = A CellTox Green Cytotoxicity Assay to monitor cytotoxicity in HEK293 cells - 0 hour (AID 1224869); further: nearly all actives have a fitted effect of over 50% in size
Summary of the method: (§1)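 Nonlytic real-time cytotoxicity: HEK293 + CellTox Green reagent plated, 5 h preincubation, pintool compound addition (23 nL in DMSO), 37 C for 40 h, fluorescence measured at successive time points.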

[10] = qHTS RealTime-Glo MT Cell Viability Assay in HepG2 cells - 40 hour (AID 1224870); further: nearly all actives have a fitted effect of over 50% in size; further: potency means the concentration at half of the fitted maximal effect
Summary of the method: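 Real-time viability: cells seeded at 600 per well together with NanoLuc and cell-permeant prosubstrate, compounds added after 5 h incubation. Luminescence tracked at 0, 8, 16, 24, 32 and 40 h of exposure.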

[11] = A CellTox Green Cytotoxicity Assay to monitor cytotoxicity in HEK293 cells - 40 hour (AID 1224871); further: nearly all actives have a fitted effect of over 45% in size; further: potency means the concentration at half of the fitted maximal effect
Summary of the method: as §1

[12] = molecular target: Nuclear receptor subfamily 1 group I member 3 (Homo sapiens) (UniProt Q14994); assay: qHTS assay to identify small molecule agonists of the constitutive androstane receptor (CAR) signaling pathway (AID 1224839); further: nearly all actives have a fitted effect of over 15% in size; further: potency means the concentration at half of the fitted maximal effect;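 on activation: HepG2 cells stably carrying human CAR and a CYP2B6 luciferase reporter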
Chain of Nuclear receptor subfamily 1 group I member 3 (Homo sapiens) (Q14994 whole entry, looked up): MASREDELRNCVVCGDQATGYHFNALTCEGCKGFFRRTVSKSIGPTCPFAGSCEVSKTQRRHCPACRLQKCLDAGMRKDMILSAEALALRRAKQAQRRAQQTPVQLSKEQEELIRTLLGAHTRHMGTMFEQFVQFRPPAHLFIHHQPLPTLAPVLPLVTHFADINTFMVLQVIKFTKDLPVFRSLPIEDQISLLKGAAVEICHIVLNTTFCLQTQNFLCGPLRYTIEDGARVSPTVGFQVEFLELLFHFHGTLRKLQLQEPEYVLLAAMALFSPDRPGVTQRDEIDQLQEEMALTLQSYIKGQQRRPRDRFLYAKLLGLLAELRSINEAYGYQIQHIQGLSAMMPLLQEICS
Summary of the method: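 HepG2 cells stably expressing hCAR and a CYP2B6-2.2kb luciferase reporter were treated with compounds at 15 concentrations plus 0.75 uM PK11195 (final) for 24 h at 37 C; luminescence was read after ONE-Glo addition.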

[13] = molecular target: Thyrotropin receptor (Homo sapiens) (UniProt P16473); assay: qHTS assay to identify small molecule agonists of the thyroid stimulating hormone receptor (TSHR) signaling pathway (AID 1224843; calls by dose curve; further: nearly all actives have a fitted effect of over 45% in size; further: potency means the concentration at half of the fitted maximal effect)
Chain of Thyrotropin receptor (Homo sapiens) (P16473 whole entry, looked up): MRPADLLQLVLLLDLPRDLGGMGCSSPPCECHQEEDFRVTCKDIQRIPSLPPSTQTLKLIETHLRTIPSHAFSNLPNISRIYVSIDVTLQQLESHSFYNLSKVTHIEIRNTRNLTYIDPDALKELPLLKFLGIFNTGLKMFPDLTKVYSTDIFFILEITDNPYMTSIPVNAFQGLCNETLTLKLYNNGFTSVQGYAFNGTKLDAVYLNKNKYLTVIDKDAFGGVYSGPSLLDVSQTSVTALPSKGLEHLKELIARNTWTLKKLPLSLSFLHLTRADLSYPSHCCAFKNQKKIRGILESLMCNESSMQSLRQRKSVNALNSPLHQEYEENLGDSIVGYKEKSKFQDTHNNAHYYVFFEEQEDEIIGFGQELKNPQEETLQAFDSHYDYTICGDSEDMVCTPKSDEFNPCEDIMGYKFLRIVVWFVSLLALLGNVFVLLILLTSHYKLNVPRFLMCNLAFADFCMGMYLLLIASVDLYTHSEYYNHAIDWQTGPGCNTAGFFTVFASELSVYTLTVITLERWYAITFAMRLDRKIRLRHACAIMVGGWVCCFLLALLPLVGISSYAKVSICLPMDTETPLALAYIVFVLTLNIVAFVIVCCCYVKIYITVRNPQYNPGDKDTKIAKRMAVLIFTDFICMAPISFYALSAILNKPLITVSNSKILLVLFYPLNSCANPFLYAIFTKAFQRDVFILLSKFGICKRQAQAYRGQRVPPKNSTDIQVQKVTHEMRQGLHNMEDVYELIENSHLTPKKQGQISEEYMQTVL
Summary of the method: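 HEK293 cells stably bearing the thyrotropin receptor were plated at 800 cells/well and challenged with compound (30 min, RT). Accumulated cAMP was quantified via cAMP-d2 competing for cryptate-tagged antibody.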

[14] = qHTS assay to identify small molecule agonists of the hypoxia (HIF-1) signaling pathway - cell viability counter screen (AID 1224844; calls by dose curve; further: nearly all actives have a fitted effect of over 50% in size)
Summary of the method: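 ME-180 HRE-bla cells, 2,000/well, 0.5% dialyzed FBS; 5 hr settle, 17 hr compound at 37C/5% CO2; CCF4-AM reporter read first, then CellTiter-Glo luminescence after 30 min RT.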

[15] = qHTS assay to identify small molecule agonists of the hypoxia (HIF-1) signaling pathway (AID 1224846; active means well fitted activation curve with a large enough effect in the signal ratio in the repeat runs, not every such curve was filed as active; the % refers to the signal ratio)
Summary of the method: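 Cell line: CellSensor HRE-bla ME-180; 2,000 cells/well; 0.5% dialyzed FBS; 5 h preincubation; DMSO compound pin transfer; 17 h, 37C, 5% CO2; CCF4-AM added; bla FRET signal scored for activation.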

[16] = qHTS assay to identify small molecule antagonists of the constitutive androstane receptor (CAR) signaling pathway - cell viability counter screen (AID 1224837); further: nearly all actives have a fitted effect of over 45% in size; further: potency means the concentration at half of the fitted maximal effect
Summary of the method: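 HepG2-CYP2B6-hCAR cells, 2500/well, 4 hr pre-incubation; compound titration, 15 conc.; CITCO 50 nM final; 23 hr, 37 C/5% CO2; CellTiter-Fluor, fluorescence intensity.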

[17] = molecular target: Nuclear receptor subfamily 1 group I member 3 (Homo sapiens) (UniProt Q14994); assay: qHTS assay to identify small molecule antagonists of the constitutive androstane receptor (CAR) signaling pathway (AID 1224838); further: nearly all actives have a fitted effect of over 40% in size
Summary of the method: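 HepG2-CYP2B6-hCAR cells; 4 h pre-incubation; cpd (15 conc) + CITCO 50 nM final; 24 h, 37 C/5% CO2; ONE-Glo, luminescence.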

[18] = qHTS assay to identify small molecule antagonists of the estrogen related receptor signaling pathway with the pleiotropic PPARgamma coactivator (PGC) from Tox21 10K library - cell viability counter screen (AID 1224840; active means well fitted cell-killing curve with a large enough effect in the repeat runs, not every such curve was filed as active; further: nearly all actives have a fitted effect of over 40% in size; further: potency means the concentration at half of the fitted maximal effect)
Summary of the method: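 PGC/ERR cells, 2,000/well; 6 h pre-incubation 37 C/5% CO2; cpd in DMSO via pin tool; 17.5 h 37 C; CellTiter-Fluor, 30 min; fluorescence.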

[19] = qHTS assay to identify small molecule agonists of the constitutive androstane receptor (CAR) signaling pathway - cell viability counter screen (AID 1224836); further: nearly all actives have a fitted effect of over 45% in size
Summary of the method: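 HepG2 cells stably carrying hCAR and a CYP2B6-2.2kb reporter were plated 4 h, then given compounds at 15 concentrations plus PK11195 (final 0.75 uM). After 23 h at 37 C, viability was read by CellTiter-Fluor fluorescence.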

[20] = at 92.4 µM (top of the series) unless noted
On the % scale 0 is the no-effect control and ±100 the full control effect.

C[C@H]1O[C@@H](O[C@H]2[C@@H](O)C[C@H](O[C@H]3[C@@H](O)C[C@H](O[C@H]4CC[C@@]5(C)[C@H](CC[C@@H]6[C@@H]5C[C@@H](O)[C@]5(C)[C@@H](C7=CC(=O)OC7)CC[C@]65O)C4)O[C@@H]3C)O[C@@H]2C)C[C@H](O)[C@@H]1O
inactive: Potency [2] | Potency [3] | Potency [4] | Potency [5] | activity change, positive = activation ([6]; at 92.4 µM (top of the series)) -71.3% | Potency [7] | Potency [9] | Potency [10] | Potency [11]
active: Potency [1] 154 nM and 107 nM | activity change, positive = activation ([6]; at 42.5 µM (top of the series)) -72.5% | Potency [8] 61.7 nM and 54.3 nM

CC(C(O)c1ccccc1)N(C)CCOC(c1ccccc1)c1ccccc1 (centres undefined)
inactive: Potency [12] | Potency [2] | Potency [13] | Potency [14] | outcome [15] | activity change, positive = activation [6, 20] -45.6% [at 42.5 µM] | Potency [9]
active: Potency [5] 23.7 µM | Potency [8] 23.9 µM | Potency [11] 26.8 µM

C#CC(O)CCC (centres undefined)
inactive: Potency [16] | Potency [17] | Potency [12] | Potency [18] | Potency [1] | Potency [2] | Potency [13] | Potency [14] | Potency [3] | outcome [15] | Potency [5] | activity change, positive = activation [6, 20] 6.08% | Potency [7] | Potency [8] | Potency [9] | Potency [11]

N[C@@H](CSSC[C@H](N)C(=O)O)C(=O)O
inactive: activity change, negative = cytotoxicity [16] -3.15% [at 0.349 µM] | activity, negative = inhibition [17] -10.8% [at 0.349 µM] | activation [12] -0.0368% [at 0.349 µM] | viability change, negative = cytotoxic [18] 6.11% [at 0.349 µM] | activity, negative = inhibition [1] 16.2% [at 0.349 µM] | activation [13] 2.51% [at 0.349 µM] | activity change, negative = cytotoxicity [14] 25.3% [at 0.29 µM] | activity change, negative = cytotoxicity [4] -5.28% [at 0.582 µM] | activity, negative = inhibition [5] -3.98% [at 0.349 µM] | activity change, positive = activation [6, 20] -3.33% [at 0.349 µM] | activity change, negative = cytotoxicity [7] -0.491% [at 0.29 µM] | activity change, negative = cytotoxic [8] 5.6% [at 0.29 µM] | cytotoxicity [9] -2.52% [at 0.29 µM] | activity change, negative = cytotoxic [10] -2.12% [at 0.29 µM] | cytotoxicity increase [11] 3.14% [at 0.29 µM]

CCC(=O)CC(C)CC (centres undefined)
inactive: viability change, negative = cytotoxic [19] -0.276% [at 0.349 µM] | activity change, negative = cytotoxicity [16] 5.84% [at 0.349 µM] | viability change, negative = cytotoxic [18] 0.87% [at 0.349 µM] | activation [13] 6.29% [at 0.349 µM] | activity change, negative = cytotoxicity [14] 2.65% [at 0.29 µM] | activation (H2AX phosphorylation) [3] 0.83% [at 0.582 µM] | activation [15] 0.22% [at 0.291 µM] | activity change, negative = cytotoxicity [4] -3.23% [at 0.582 µM] | activity change, negative = cytotoxicity [7] -0.146% [at 0.29 µM] | activity change, negative = cytotoxic [8] 3.77% [at 0.29 µM] | cytotoxicity [9] 6.34% [at 0.29 µM] | cytotoxicity increase [11] 5.38% [at 0.29 µM]

CC(C)OC(=O)c1cc(C(=O)OC(C)C)cc([N+](=O)[O-])c1
inactive: Potency [19] | Potency [16] | Potency [18] | Potency [1] | Potency [14] | Potency [3] | outcome [15] | Potency [5] | activity change, positive = activation [6, 20] -0.42% | Potency [9] | Potency [10]
active: Potency [13] 22.2 µM

CCCCCCCCCCCCCCNCCO
active: Potency [12] 8.41 µM | Potency [3] 43.8 µM | Potency [4] 55.2 µM | Potency [7] 13.4 µM | Potency [8] 13.4 µM | Potency [10] 10.7 µM | Potency [11] 19 µM
inactive: Potency [19] | Potency [16] | Potency [13] | Potency [14] | outcome [15] | Potency [9]

CCC(C)c1cc([N+](=O)[O-])cc([N+](=O)[O-])c1OC(=O)OC(C)C (centres undefined)
inactive: Potency [2] | Potency [13] | Potency [3] | activity change, positive = activation [6, 20] -53.4% | Potency [9] | Potency [11]
active: Potency [16] 61.1 µM | Potency [18] 43.3 µM | Potency [1] 21.7 µM | Potency [5] 19.3 µM | Potency [7] 54.9 µM

Clc1ccccc1CN1CCc2sccc2C1
inactive: Potency [19] | Potency [16] | Potency [18] | Potency [14] | Potency [7] | Potency [9] | Potency [10] | Potency [11]

C=C(C)CCCC
inactive: Potency [16] | Potency [17] | Potency [12] | Potency [18] | Potency [13] | Potency [14] | Potency [3] | outcome [15] | Potency [5] | activity change, positive = activation [6, 20] 6.79% | Potency [7] | Potency [8] | Potency [9] | Potency [10] | Potency [11]
